The structures appear in SMILES notation. The panel holds about 83,000 compounds, 20% with a hit somewhere; the sample as a whole holds those more often.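 48-hour exposure, single concentration, 96-well plates; percent growth endpoint where 0 means no net growth. Active: below 10.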 A number with no mark means an inactive call. Calls of active or inactive are those of the source.

The record followed here is PubChem BioAssay (NCI).

Some test systems named below: BT-549 breast; MDA-MB-435 melanoma; SW-620 colon; MCF7 breast; HCT-116 colon; HCC-2998 colon; KM12 colon.
Holding throughout (assay): NCI-60 one-dose screen, 48 h (100 = growth as untreated, 0 = no growth, -100 = all killed)
Settings in all cases: 10 µM unless noted

With `N=c1sc(Cc2ccc(Cl)cc2)cn1CC(=O)c1ccc(F)cc1`, the growth in the test with BT-549 breast was 94.9%; in the test on MDA-MB-435 melanoma, 37%; with SW-620 colon it was 53.5%; with MCF7 breast, 55%; with HCT-116 colon it was 63.7%; in the test on HCC-2998 colon, 59%. The growth in the test on KM12 colon was 39.9%.

For the compound `CCc1c2c(nc3ccc(OC(=O)OCc4ccc(B5OC(C)(C)C(C)(C)O5)cc4)cc13)-c1cc3c(c(=O)n1C2)COC(=O)[C@]3(O)CC`, the growth was 13.2% in the test on BT-549 breast; -28.3% (active) in the test on MDA-MB-435 melanoma; 5.3% (active) in the test on SW-620 colon; 2.63% (active) in the test with MCF7 breast; 14.5% in the test on HCT-116 colon; 2.03% (active) with HCC-2998 colon. Besides, the growth in the test with KM12 colon is 0.859% (active).

Turning to `Cc1nc2ccccc2n1CC1NC(=O)NC1=O` (centres undefined), the growth is 107% in the test with BT-549 breast; 99.8% in the test on MDA-MB-435 melanoma; 97.6% with SW-620 colon; 96.2% in the test on MCF7 breast; 106% in the test on HCT-116 colon; 115% in the test with HCC-2998 colon. In the test on KM12 colon, the growth was 102%.

Take `O=C1/C(=C/c2ccc(Br)cc2)C=C(c2ccccc2)N1CCc1ccccc1`: the growth in the test on BT-549 breast is 74.5%; with MDA-MB-435 melanoma it was 63.2%; in the test with SW-620 colon, 70.2%; with MCF7 breast, 55.2%; in the test on HCT-116 colon it was 22.7%; with HCC-2998 colon it was 70.1%. Further, the growth with KM12 colon is 87.9%.

For the compound `COc1cccc(C(=O)NCCNc2cc(-c3cn(-c4ccccc4)nc3-c3cccc(OC)c3)ccn2)c1`, the growth is 40.8% with BT-549 breast; 64.3% in the test on MDA-MB-435 melanoma; 71.1% with SW-620 colon; 56.7% with MCF7 breast; 40.9% with HCT-116 colon; 63.9% with HCC-2998 colon. In the test on KM12 colon, the growth is 41.5%.

For the compound `Cc1ccc(Cl)cc1NC(=O)c1cc2ccccc2cc1O`, the growth in the test with BT-549 breast was -15.6% (active); in the test with MDA-MB-435 melanoma it was -7.31% (active); in the test on SW-620 colon it was -1.12% (active); in the test on MCF7 breast, -21.5% (active); in the test on HCT-116 colon it was -10.7% (active); with KM12 colon, -29.4% (active).

With `COc1ccc(CNC(=O)C(O)C(Cc2ccccc2)NC(=O)c2[nH]c3ccccc3c(=O)c2C)cc1OC` (centres undefined), the growth in the test on BT-549 breast was 104%; with MDA-MB-435 melanoma, 101%; in the test with SW-620 colon, 113%; in the test on MCF7 breast it was 99.7%; in the test with HCT-116 colon, 106%; in the test with HCC-2998 colon, 117%. Further, the growth with KM12 colon was 105%.

As to `N#Cc1c(-c2cccc(Cl)c2)cc(-c2cccc(F)c2)[nH]c1=O`, the growth was 86.4% in the test with BT-549 breast; 90.4% with MDA-MB-435 melanoma; 97% in the test on SW-620 colon; 89.2% in the test with MCF7 breast; 88.5% in the test on HCT-116 colon; 106% in the test on HCC-2998 colon. In the test with KM12 colon, the growth is 87.9%.

With `N#Cc1c(N2CCNCC2)nc2sc3cc(Cl)c(Cl)cc3n2c1=N`, the growth in the test on BT-549 breast is 118%; with MDA-MB-435 melanoma, 113%; in the test with SW-620 colon, 99%; in the test with MCF7 breast, 75.2%; with HCT-116 colon, 97.1%; in the test on HCC-2998 colon it was 118%. For the same compound, the growth in the test with KM12 colon was 115%.

On to `O=C(/C=C/c1c(Cl)nc2sccn12)c1ccc(F)c(F)c1`, for which the growth is 71.6% in the test on BT-549 breast; 82.6% in the test on MDA-MB-435 melanoma; 77.3% in the test with SW-620 colon; 45.2% with MCF7 breast; 69.5% in the test on HCT-116 colon; 85.6% with HCC-2998 colon. The growth in the test with KM12 colon was 83%.

As to `COc1ccc(-c2nc(SCCC(C)C)nc(N/N=C\c3cccc(Cl)c3)c2C#N)cc1`, the growth was 85.5% in the test with BT-549 breast; 88.5% in the test with MDA-MB-435 melanoma; 54.4% with SW-620 colon; 73.3% in the test with MCF7 breast; 33.3% in the test on HCT-116 colon; 92.2% in the test with HCC-2998 colon. In addition, the growth with KM12 colon was 90.6%.

For the compound `CC(C)(C)c1ccc(/C=C/C(=O)Nc2ccc(O)cc2)cc1`, the growth in the test on BT-549 breast was 66.6%; in the test on MDA-MB-435 melanoma it was 50.9%; with SW-620 colon, 71%; in the test with MCF7 breast, 60.9%; in the test with HCT-116 colon, 68.1%; in the test on HCC-2998 colon, 97%. The growth with KM12 colon was 36.5%.

For `COc1ccc(/C=C/c2c(C(=O)/C=C/c3ccc(F)cc3)c(C)nc3ccccc23)cc1`, the growth with BT-549 breast is 67.5%; with MDA-MB-435 melanoma, 41%; with SW-620 colon, 15.7%; in the test on MCF7 breast, 17%; in the test with HCT-116 colon it was 3.18% (active); with HCC-2998 colon, 34.6%. Also, the growth with KM12 colon is 58.3%.

In the case of `N[C@@H](CCCCNCC(=O)O)C(=O)O`, the growth in the test on BT-549 breast is 111%; with MDA-MB-435 melanoma, 102%; with SW-620 colon, 101%; with MCF7 breast, 105%; with HCT-116 colon, 106%; with HCC-2998 colon, 103%. Also, in the test with KM12 colon, the growth was 101%.

As to `COc1nc(N(C)O)nc(N(C)O)n1`, the growth in the test with BT-549 breast is 12.4%; in the test on MDA-MB-435 melanoma, 49.8%; with SW-620 colon it was 34.6%; in the test with MCF7 breast, 15%; in the test on HCT-116 colon it was 7.23% (active); in the test with HCC-2998 colon, 9.13% (active). In the test with KM12 colon, the growth is 24.5%.
